DT40 TDP1 CPT = DT40-hTDP1 cell growth loss with CPT; chicken DT40 Tdp1-/-;hTDP1 cells + 20 nM CPT, ATP luminescence, 48 h; Potency, µM (titrated, usually from 46.2 µM), for inactives: at the highest dose activity change, negative = growth inhibition, usual class: inhibitors; actives 12% (n = 420,000); AID 686979; note: potency is the fitted concentration of half-maximal effect; nearly all actives have a fitted effect of over 55% in size
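Cell growth measured by CellTiter-Glo luminescence after a minimum 48 h, 37 C compound exposure with 20 nM CPT in Tdp1-knockout DT40 cells stably expressing hTDP1, seeded 400/well; qHTS titration format.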
HT1080-NT tox = kills 2HG-producing HT-1080-NT fibrosarcoma cells; HT-1080-NT fibrosarcoma viability, CellTiter-Glo ATP luminescence, 48 h; Potency, µM (doses to about 46.1 µM), for the others: top-dose activity, negative = less viability, hits mostly cytotoxic; actives 1.6% (n = 360,000); AID 686970;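 note: NT is the 2HG producing partner of a matched IDH1 knockdown line; potency is the fitted concentration of half-maximal effect; 0% = DMSO-treated cells and -100% = media-only wells without cells; nearly all actives have a fitted effect of over 55% in size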
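Compounds were tested in concentration-response format on HT-1080-NT cells for 48 hours at 37 degrees C. Cell viability came from CellTiter-Glo luminescence; curves were classified by r2, response magnitude and activity.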
TDP1 cell noCPT = qHTS for Inhibitors of human tyrosyl-DNA phosphodiesterase 1 (TDP1): qHTS in cells in absence of CPT; DT40 Tdp1-/- hTDP1 cells, no CPT, ATP luminescence, 48 h; Potency, µM (titrated, usually from 46.2 µM), without a hit: at the top dose activity change, negative = growth inhibition, hits mostly inhibitors; actives 15% (n = 420,000); AID 686978, 2013; note: potency is the fitted concentration of half-maximal effect; nearly all actives have a fitted effect of over 55% in size
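Stably hTDP1-transfected Tdp1-null chicken DT40 cells were treated with library compounds minus camptothecin and grown for at least 48 hr at 37 °C, after which cellular ATP was quantified by luminescence.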
HT1080 IDH1KD tx = HT-1080 IDH1 knockdown cell toxicity (counter line); Potency, µM (series often up to 46.1 µM), for inactives: top-dose activity, negative = toxicity, hits mostly cytotoxic; HT-1080 IDH1 knockdown viability, ATP luminescence, 48 h; actives 2% (n = 360,000);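 note: potency is the fitted concentration of half-maximal effect; 0% = DMSO wells and -100% = cell-free medium wells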
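HT-1080-IDH1KD cells (IDH1 knocked down), 750/well in RPMI with 5% FBS, treated with compound 48 h at 37 degrees C. Viability by CellTiter-Glo luminescence, normalised to DMSO and no-cell wells; concentration-response curves classed.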
IL-1B inflam inh = blocks inflammasome-driven IL-1 beta release | THP-1 LPS/ATP IL-1B secretion, AlphaLISA, 16 h; stronger effect = lower value | activity change, % at 57.5 µM | actives 4.7% (n = 360,000) | AID 743279; in the data active = activity change below about -50%; inconclusive = mostly about -30% to -49%
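THP-1 cells pretreated 1 hr with compounds (up to 57.5 uM final), then stimulated with LPS (250 ng/mL final) plus ATP (1.25 mM final); secreted IL-1B measured by AlphaLISA after 16 hr, decreased signal indicating inhibition.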
An asterisk follows results filed as active; ! = a repeat was not active; [ ] = dose if it differs, or a comment. Hits are enriched below; roughly 19% of the tested compounds scored in any of these assays. Unless noted, calls come from the whole dose curve; as a rule, active = well fitted curve in the direction sought with a large enough effect; inconclusive = small, poorly fitted or top-dose-only effect, or another doubt; inactive = no such curve, though single readings can be large; an effect the other way counts as inactive or inconclusive. Unless noted, % is set by controls: 0 for no effect and ±100 for the full control effect.

What do the screens show for `CC(C)CC(=O)NC(NC(=S)Nc1ccccc1)C(Cl)(Cl)Cl` (stereo unspecified)?
DT40 TDP1 CPT: inconclusive; HT1080-NT tox: -7.3%; TDP1 cell noCPT: inconclusive; HT1080 IDH1KD tx: inconclusive; IL-1B inflam inh: -77.1*

Results for O=C(CSc1nc2ccccc2c(=O)[nH]1)Nc1ccc([N+](=O)[O-])cc1 ?
DT40 TDP1 CPT: inconclusive; HT1080-NT tox: inconclusive; TDP1 cell noCPT: inconclusive; HT1080 IDH1KD tx: 9.2µM*; IL-1B inflam inh: 1.1

Results for CCCOc1ccc(C(=O)Nc2ccc(S(=O)(=O)NC3=NCCCCC3)cc2)cc1 ?
DT40 TDP1 CPT: 13µM*; HT1080-NT tox: -16.9%; TDP1 cell noCPT: 20.6µM*; HT1080 IDH1KD tx: -24.5%; IL-1B inflam inh: -5.7

Results for CCN(CC)C(=O)CN1CCN(Cc2ccc3c(c2)OCO3)CC1 ?
DT40 TDP1 CPT: -1.4%; HT1080-NT tox: 1.8%; TDP1 cell noCPT: -1.6%; HT1080 IDH1KD tx: 13.2%; IL-1B inflam inh: 23.3

Results for COc1ccc(CNC(=O)CN2C(=O)c3ccccc3C2=O)cc1 ?
DT40 TDP1 CPT: -0.1%; HT1080-NT tox: 15.1%; TDP1 cell noCPT: 0.4%; HT1080 IDH1KD tx: 19.5%; IL-1B inflam inh: 13.5

How did O=C(NCC1COc2ccccc2O1)C1CCCN(S(=O)(=O)c2cccc3cccnc23)C1 (stereo unspecified) do in these assays?
DT40 TDP1 CPT: 20.6µM*; HT1080-NT tox: 1.6%; TDP1 cell noCPT: inconclusive; HT1080 IDH1KD tx: -0.1%; IL-1B inflam inh: -26.6

How did COc1ccc(N2CC(O)=C(c3nc(-c4ccc(Br)cc4)cs3)C2=N)cc1 do in these assays?
DT40 TDP1 CPT: inconclusive; HT1080-NT tox: 11.8%; TDP1 cell noCPT: inconclusive; HT1080 IDH1KD tx: 12.6%; IL-1B inflam inh: 3.8

What do the screens show for `OC1(c2cccnc2)CCN(Cc2ccc3c(c2)CN(Cc2cccc(F)c2F)CCO3)CC1`?
DT40 TDP1 CPT: 0.2%[9.04 µM]; TDP1 cell noCPT: inconclusive

What do the screens show for `COc1ccc(CNC(=O)c2ccc(CS(=O)(=O)Cc3ccccc3F)o2)cc1`?
DT40 TDP1 CPT: inconclusive; HT1080-NT tox: 0.0%; TDP1 cell noCPT: 16.4µM*; HT1080 IDH1KD tx: 5.6%; IL-1B inflam inh: 2.1

How did CCOc1ccccc1NC(=O)CCCc1nc(-c2ccccc2Cl)no1 do in these assays?
DT40 TDP1 CPT: 13µM*; TDP1 cell noCPT: inconclusive

How did O=C(NCCCN1CCCCCC1)C(c1ccccc1)C1CCCCC1 (stereo unspecified) do in these assays?
DT40 TDP1 CPT: inconclusive; TDP1 cell noCPT: 16.4µM*

Results for CC(=O)N1CCc2cc(S(=O)(=O)NCCC(=O)N3CCN(Cc4ccccc4)CC3)ccc21 ?
DT40 TDP1 CPT: inconclusive; HT1080-NT tox: -24.5%; TDP1 cell noCPT: 20.6µM*; HT1080 IDH1KD tx: -4.6%; IL-1B inflam inh: 18.8

Results for Cc1ccc(-n2ncc(C(=O)N3CCN(c4ncccn4)CC3)c2C2CCN(C(=O)OC(C)(C)C)CC2)cc1 ?
DT40 TDP1 CPT: -6.9%; TDP1 cell noCPT: -7.5%

How did Cc1ccccc1-c1cc(C(=O)NCc2ccc(OC(F)(F)F)cc2)nn1CC1CC(c2cccc([N+](=O)[O-])c2)=NO1 (stereo unspecified) do in these assays?
DT40 TDP1 CPT: 16.4µM*; HT1080-NT tox: 2.8%; TDP1 cell noCPT: 18.4µM*; HT1080 IDH1KD tx: 6.5%; IL-1B inflam inh: inconclusive

What do the screens show for `CC(C)c1cc(C(=O)N2CCCC(Nc3ccc(F)cc3)C2)nc(N)n1` (stereo unspecified)?
DT40 TDP1 CPT: 7.9%; HT1080-NT tox: 3.4%; TDP1 cell noCPT: 3.8%; HT1080 IDH1KD tx: 4.3%; IL-1B inflam inh: 2.6

How did Cc1noc2ncnc(N3CCCC(C(=O)Nc4cccc(C(F)(F)F)c4)C3)c12 (stereo unspecified) do in these assays?
DT40 TDP1 CPT: 14.6µM*; TDP1 cell noCPT: 18.4µM*

How did Cn1c(SCC(=O)NC2CCCC2)nnc1-c1ccco1 do in these assays?
DT40 TDP1 CPT: 18.1%; HT1080-NT tox: -0.4%; TDP1 cell noCPT: -2.4%; HT1080 IDH1KD tx: 10.0%; IL-1B inflam inh: -3.0

Source: PubChem BioAssay (National Center for Advancing Translational Sciences (NCATS))
